# Assay outcomes: PubChem BioAssay, National Center for Advancing Translational Sciences (NCATS)
# PNC inhibitor: High Content Assay for Compounds that inhibit the Assembly of the Perinucleolar Compartment; actives 3.1% (n = 140,000); PC3M PTB-GFP, PNC prevalence imaging, 16 h; stronger effect = lower value; activity change (PNC), negative = inhibition, % at 10 µM; AID 2417, 2010;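 active = readout at or below -70, meaning at least 70% loss of cells showing the perinucleolar compartment, a nuclear body marking cancer cells; inconclusive = readout between -30 and a set limit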;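 note: plate controls were DMSO wells for no effect and camptothecin positive control wells for full effect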
#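 Compounds are pinned in duplicate onto adhered PC3M cells stably expressing GFP-tagged PTB and incubated 16 h at 37 C. Cells are then fixed, nuclei stained with Hoechst, and PNC-positive cells counted.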
# HPGD block: qHTS Assay for Inhibitors of HPGD (15-Hydroxyprostaglandin Dehydrogenase). purified HPGD, NADH fluorescence kinetic, PGE2 substrate. Potency, µM, for inactives: at the top dose activity change, negative = inhibition, most hits filed as inhibitors. actives 4.3% (n = 150,000); note: potency is the fitted concentration of half-maximal effect
# Target sequence (P15428 whole entry, looked up): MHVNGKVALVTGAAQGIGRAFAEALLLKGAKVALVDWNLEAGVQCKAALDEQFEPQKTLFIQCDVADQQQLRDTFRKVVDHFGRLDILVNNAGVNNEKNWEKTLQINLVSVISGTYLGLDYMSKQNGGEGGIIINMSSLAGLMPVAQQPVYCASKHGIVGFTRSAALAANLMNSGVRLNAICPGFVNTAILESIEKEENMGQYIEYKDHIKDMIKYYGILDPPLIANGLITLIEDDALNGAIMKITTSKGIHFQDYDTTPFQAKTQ
#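 NADH formation kinetics: reaction with 30 uM PGE2 and 1 mM NAD+ (final), 20 nM enzyme, Tris-HCl pH 8 with Tween 20, after 15 min compound preincubation at room temperature. Fluorescence change, last versus first of five reads.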
# ALDH1A1 inh: qHTS Assay for Inhibitors of Aldehyde Dehydrogenase 1 (ALDH1A1); Potency, µM (titrated, usually from 75.3 µM), for the others: at the top dose activity, negative = inhibition, usual class: inhibitors; actives 7.3% (n = 220,000); AID 1030, 2008; Purified ALDH1A1, NADH fluorescence, propionaldehyde substrate;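 note: potency is the fitted concentration of half-maximal effect; plate controls were no enzyme wells and a reference inhibitor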
# JMJD2E inh: qHTS Assay for Inhibitors of Human Jumonji Domain Containing 2E (JMJD2E). Lysine-specific demethylase 4E (Homo sapiens), B2RXH2. JMJD2E catalytic domain, FDH-coupled NADH fluorescence (FDH is formaldehyde dehydrogenase). Potency, µM (top dose mostly 57.1 µM), inactives show at the highest dose activity change, negative = inhibition, hits mostly inhibitors. actives 1.6% (n = 230,000);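 note: potency is the fitted concentration of half-maximal effect; 0% = wells with enzyme and -100% = buffer wells without enzyme; nearly all actives have a fitted effect of over 50% in size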
# Target sequence (B2RXH2 1-337 limits assumed): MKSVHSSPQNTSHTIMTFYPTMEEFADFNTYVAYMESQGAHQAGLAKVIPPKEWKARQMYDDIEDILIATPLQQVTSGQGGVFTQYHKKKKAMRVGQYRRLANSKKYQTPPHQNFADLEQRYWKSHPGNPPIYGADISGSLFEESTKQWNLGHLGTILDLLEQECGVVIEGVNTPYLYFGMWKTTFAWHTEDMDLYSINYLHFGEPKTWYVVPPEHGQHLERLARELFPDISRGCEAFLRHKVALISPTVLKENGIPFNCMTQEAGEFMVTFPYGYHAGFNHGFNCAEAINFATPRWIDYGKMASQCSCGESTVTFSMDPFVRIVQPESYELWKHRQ
# * marks the source's active call; other numbers are inactive results; ? = inconclusive; . = no result shown; [ ] = dose if it differs, or a comment. Hits are enriched below; roughly 11% of the tested compounds scored in any of these assays. Unless noted, calls come from the whole dose curve; as a rule, active = well fitted inhibition curve with a large enough effect (not every such curve was filed as active); inconclusive = small, poorly fitted or top-dose-only effect, or another doubt; inactive = no such curve, though single readings can be large or run the other way. Unless noted, % is set by controls: 0 for no effect and ±100 for the full control effect.
SMILES,PNC inhibitor,HPGD block,ALDH1A1 inh,JMJD2E inh
O=c1/c(=C\c2ccc(O)cc2)sc2nc(-c3ccccc3)c(-c3ccccc3)n12,.,.,.,-3%
COc1ccc(C)cc1NC(=O)CSc1nnc(-c2ccc(Br)cc2)o1,-25,-15%,?,0%
COc1ccc(C(=O)CSc2[nH]c(=O)cc(C(F)(F)F)c2C#N)cc1,.,.,18µM*,-11%
O=C(CCSc1ccc(Cl)cc1)N1CCCCCC1,-25,10µM*,-7%,-1%
CCC(=O)Nc1ccc(C(=O)Cn2ncc(Cl)c(Cl)c2=O)cc1,.,.,2.2µM*,-29%
Cc1ccc(NC(=S)Nc2cc(-c3ccccc3)[nH]n2)cc1Cl,.,.,?,-4%
Cc1ccc(-c2cc(C(=O)NCC3CCCO3)no2)cc1 (centres undefined),-1,14µM*,?,3%
CCOC(=O)C1=C(c2ccccc2)N=c2s/c(=C\c3ccco3)c(=O)n2C1c1cccs1 (centres undefined),11,-22%,?,13µM*
COc1ccc(-c2[nH]ncc2CN(C)C(C)c2ccncn2)c(F)c1 (centres undefined),.,.,?,-2%
Cc1ccc(-c2cc(NC(=O)CSc3n[nH]c(N)n3)n(-c3ccccc3)n2)cc1,7,-11%,-5%,2%
Cc1nc(N2CCCCC2)c2sc(=S)n(C)c2n1,-27,-4%,1%,2%
COc1ccc(N2C(=O)CCC(C(=O)Nc3cccc(C)n3)C2c2ccc(OC)c(OC)c2)cc1 (centres undefined),-14,-4%,22µM*,5%
CN(CCC#N)S(=O)(=O)c1ccc2[nH]cc(C(=O)NCCc3ccccc3)c(=O)c2c1,58,?,25µM*,?
c1cncc(N=c2scc(-c3cccc4ccccc34)n2CCCn2ccnc2)c1,-92*,-21%,?,-5%
O=C(O)CC1Sc2ccccc2NC1=O (centres undefined),17,-12%,-13%,4%
CC(=O)N1CCC[C@@]2(CCN(C(c3ccccc3)c3ccccc3)C2)C1,.,-9%,-2%,.
Cc1ccc(S(=O)(=O)NCC2CCC(C(=O)NCc3cccnc3)CC2)cc1 (centres undefined),.,.,6.3µM*,0%
O=[N+]([O-])c1ccccc1-c1ccc(C(=S)N2CCCC2)o1,.,.,2.2µM*,25µM*
O=C(CCCCCCN1C(=O)c2ccccc2C1=O)Nc1nccs1,176,7.9µM*,-8%,8%
CCn1c2ccccc2c2nnc(NN)nc21,30,-16%,16µM*,-21%
COC(=O)c1cc(Cl)c(NC(=O)c2cc3ccccc3o2)cc1OC,32,-30%,-10%,12%
COC(=O)[C@@H](NC(=O)N1CCc2nc(-c3ccc(OC)cc3C)c3c(c2C1)CO[C@@H](c1ccccc1)C3)C(C)C,.,-8%,?,-7%[11.4 µM]
O=C(CN1CCC(NC(=O)c2ccco2)CC1)Nc1cccc2ccccc12,-100*,-7%,12%,8%
O=C(Nc1ccccc1C(=O)O)c1ccc(Br)c(S(=O)(=O)NCc2ccccc2)c1,.,.,?,5%
CCOc1ccc(-c2nc(=S)[nH][nH]2)cc1,5,?,25µM*,?
SMILES,PNC inhibitor,HPGD block,ALDH1A1 inh,JMJD2E inh
COC(CNC(=O)C1CCCN(S(=O)(=O)c2c(C)noc2/C=C/c2cccs2)C1)OC (centres undefined),.,.,-6%,-15%
CC(=O)Nc1sc2c(c1C(N)=O)CCCC2,13,-6%,4%,-10%
COc1cc([N+](=O)[O-])ccc1NC(=O)CCCOc1cc(C)ccc1C,-14,-19%,28µM*,-4%
Clc1ccccc1-c1nnc2sc(C3COc4ccccc4O3)nn12 (centres undefined),?,20µM*,7.1µM*,7%
Cc1cccc(CNc2ncncc2-c2ccccc2C(F)(F)F)c1,.,-8%,?,-3%
CCn1c(N)c(C(N)=O)sc1=S,-6,?,8.9µM*,-10%
COc1ccc(CN2CSC(=S)N(Cc3ccc(OC)cc3)C2)cc1,.,.,?,3%
CCn1ncc(N(C)N)c(Cl)c1=O,.,.,1%,-10%
CCCCc1nc2c(c3c1C[C@H](C)OC3)CN(C(=O)NCc1ccco1)CC2,.,-6%,5%[13.5 µM],0%[11.4 µM]
c1ccc(Cn2c3ccccc3c3nnc(SCCN4CCCCC4)nc32)cc1,.,.,?,1%
COc1cc2c(cc1O)CCC1C2CC[C@]2(C)[C@@H](O)CC[C@@H]12 (some centres undefined),.,-10%,-2%,-4%
COc1ccc(CNn2c(-c3ccccc3F)nc3ccccc3c2=O)cc1OC,.,.,7%,-2%
Cc1c(N=C2N=C(NC(=O)c3ccc(F)cc3)c3ccccc32)c(=O)n(-c2ccccc2)n1C,.,.,?,9%
COc1ccccc1OCCn1cc(C(=O)c2ccco2)c2ccccc21,27,?,?,?
COc1ccc(C(=O)N2C(=S)NC(=O)/C2=C\c2ccc(C)cc2)cc1,?,28µM*,?,0%
CCC(=O)c1c[nH]c(C(=O)NCc2cccnc2)c1,.,.,-2%,-3%
Cc1ccc(NC(=O)Cn2ccsc2=N)c([N+](=O)[O-])c1,.,.,7.1µM*,-5%
Cc1ccc(/C=C/C(=O)NCC2COc3ccccc3O2)o1 (centres undefined),.,.,6.3µM*,-7%
O=C(CSc1nc2ccc(NC(=O)CSc3nnnn3-c3ccccc3)cc2s1)Nc1ccccc1,3,?,?,-2%
COc1ccc(NCc2nnc(SCC(=O)Nc3ccccc3OC)o2)cc1,-105*,-5%,?,-9%
CN(Cc1ccncc1)C1CC(=O)N(c2ccc(F)cc2)C1=O (centres undefined),.,.,18µM*,-3%
COc1ccc(CCNC(=O)c2ccc(CNS(=O)(=O)c3ccccc3)cc2)cc1OC,-20,-11%,2.5µM*,8%
c1ccc(CNc2nnnn2-c2ccccc2)cc1,-2,-16%,40µM*,11%
O=C(NCCCCNC(=O)c1cccs1)c1cccs1,-114*,-14%,2%,-3%
O=C(NCc1ccc(F)cc1)c1cc2sccc2n1Cc1ccc(F)cc1,205,?,?,-9%
O=C(c1ccc2c(c1)OCO2)N1CCCC1,-15,?,?,-6%
Nc1nc(-c2ccco2)nn1S(=O)(=O)c1ccc(Cl)cc1,.,.,-4%,-1%
Cc1noc(C)c1-c1cc(NCc2cccs2)ncn1,.,.,-5%,.
CC(=O)Nc1ccc2nc(NS(=O)(=O)c3ccc(C)cc3)sc2c1,.,.,-1%,-1%
